# Compound activity from PubChem.
# LANA-H2B inh: blockers of LANA interaction with H2A/H2B – biochemical, FP readout, HTS, primary screen; inhibition, % (concentration not given with the values); cell-free LANA-H2A/H2B peptide, fluorescence polarization; hit rate 0.6% among 320,000; Protein LANA1 (Human herpesvirus 8 type P (isolate GK18)), Q9QR71; in the data active = inhibition mostly above about 10%, no sharp cut-off; inactive = mostly below about 6.7%
# LYPLA2 counter: LYPLA2 inhibitors, primary screen, counter-screen for PME1 inhibitor project, biochemical, fluorescence polarization, FP-Rh probe ABPP. Acyl-protein thioesterase 2 (Homo sapiens), O95372. recombinant LYPLA2. inhibition, % at 5.9 µM. hit rate 0.38% among 320,000. AID 2177, 2009;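 active = inhibition above the screen-wide mean plus 3 SD, limit set per campaign, cut at about 26% in these data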;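 also: 0% = LYPLA2 with DMSO and 100% = wells lacking LYPLA2 enzyme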
# LYPLA1 inh: LYPLA1 inhibitors, primary screen, counter-screen for PME1 inhibitor project, biochemical, fluorescence polarization, FP-Rh probe ABPP; Acyl-protein thioesterase 1 (Homo sapiens), O75608; recombinant LYPLA1; inhibition, % at 5.9 µM; hit rate 0.16% among 320,000; AID 2174, 2009;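 active = inhibition above the mean of all tested compounds plus 3 SD, set per campaign, cut at about 14% in these data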;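 also: inhibitors block serine hydrolase probe labeling of LYPLA1 so polarization falls; 0% = enzyme with DMSO and 100% = wells lacking LYPLA1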
# EBNA-1 inhibitor: EBNA-1 DNA-binding inhibitors, primary screen, biochemical, fluorescence polarization. hit rate 0.34% among 300,000. AID 1950, 2009. inhibition, % at 14.8 µM; in the data active = inhibition above about 28%
# ZTA DNA inh: counter-screen for EBNA-1 inhibitors: inhibitors of Epstein-Barr virus ZTA; ZTA-DNA binding, fluorescence polarization; inhibition, % at 11 µM; hit rate 0.15% among 320,000; AID 2234; in the data active = inhibition above about 33%
# Zta DNA confirm: EBV Zta binding to ZRE DNA, inhibitors, confirmation, biochemical, fluorescence polarization, triplicate; inhibition, % at 11.1 µM; shares compounds with ZTA DNA inh; hit rate 30% among 320;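 active = mean inhibition across triplicate runs above the hit threshold derived for the original primary screen, cut at about 33% in these data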;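 also: 0% = Zta with DMSO and 100% = wells lacking Zta protein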
# EBNA-1 counter: EBNA-1 DNA-binding inhibition, counter-screen for ZTA inhibitor project, biochemical, fluorescence polarization | shares compounds with ZTA DNA inh | inhibition, % at 14.8 µM | 320 tested, under 10 active | AID 2362, 2010; call rule not given here
# Active calls of the source: *; / = no result shown. An excerpt weighted towards active compounds, which were near 1.4% of everything screened.
SMILES,LANA-H2B inh,LYPLA2 counter,LYPLA1 inh,EBNA-1 inhibitor,ZTA DNA inh,Zta DNA confirm,EBNA-1 counter
CCCCC(=O)N/N=C/c1c(O)n(CC)c(=S)[nH]c1=O,3,0,-2,7,36*,-3,-8
Nc1c(Cl)cc([N+](=O)[O-])cc1Cl,-3,-2,1,-1,4,/,/
O=C(O)CC1OCC=C2CN3CCC45C6=CC(=O)C(=O)C([N+](=O)[O-])=C6NC4C1C2CC35 (stereo unspecified),-4,-3,2,-19,41*,67*,-2
CC(C)[C@]12CC(=O)[C@H](C)[C@H]1C2,0,2,3,/,-4,/,/
CCN(CC)c1ccc(N=Cc2c(O)n(Cc3ccco3)c(=O)[nH]c2=O)cc1,8,0,1,-7,37*,4,-10
CCCCCCC(=O)N/N=C/c1c(O)n(CCCC)c(=S)[nH]c1=O,-1,-6,-5,12,-2,/,/
CCc1ccc(N2C(=O)NC(=O)/C(=C\c3cc(C)n(-c4cc(C(=O)O)cc(C(=O)O)c4)c3C)C2=O)cc1,-6,-5,-2,-7,37*,28,-8
CN1C(=O)NC(=O)/C(=C\C=C\c2ccccc2[N+](=O)[O-])C1=O,2,0,0,15,16,/,/
Cn1c(O)c(/C=N/N2CCCCC2)c(=O)[nH]c1=O,2,2,2,2,37*,1,4
O=C1NC(=O)N(Cc2ccco2)C(=O)/C1=C/C=C/c1ccco1,-2,-3,-2,12,35*,31,7
COC(=O)C1=C(c2ccc(Cl)c(C(F)(F)F)c2)C[C@@H]2CC[C@H]1N2C(=O)NCc1ccco1,0,-2,-1,/,-10,/,/
CN1C(=O)/C(=C/C=C/c2ccco2)C(=O)NC1=S,-4,-12,-9,1,34*,69*,10
Cc1cc(C(=O)OCC(=O)Nc2ccc(F)cc2)c(C)n1C1CC1,3,-1,-1,/,-14,/,/
COc1cc2c(cc1OC)CN(c1ccc([N+](=O)[O-])c(C(F)(F)F)c1)CC2,5,-1,3,-11,-25,/,/
